# The entries come from a sample that favours the strongest signals as a whole.
# B1: PX9937A-bvu-521-23-521 (Bacteroides vulgatus) (protein)
# chain: LDLAPEDYYGAGNFWKEASQPKAFMLGLHAQLRSYYDMFYTLGELRGGTQRVGTSSLNTSLNYADIRSQNISEDIPGISNWNGLYSPIMQVNHFIQEVENGCTFLDDATRSRYLGQAYGMRALYYFMLYRTFGGVPLITKVDILDGKPSADKFYVERATPEATMEFIKADINKSENYFGNNTSFDAYDWSRYATLMLKAEIYMWAAKVSITGFTATGATDLQTAKTALSGIIGHFELMDNFASIFSCDNKKNTEIIFAMPFIEGEASNDGGRFLYQDAVFLGQAYGRNGKVIEKDTLNLKGTGGVFRDEYTEDFWKTFKEGDSRRDATFMEYYMKNDNGTLSEFGCVMKKRIGTINSNDNRIYISDIPVYRYADALLMMAEIENGLNNPCASYINEVRKRAYGDTFEENKYTEGSYAENELAILQERDKEFVSEGKRWFDVLRMHDASGRSLVFSANANYPGTNPILGTEEAYKMLWPVNIGTLNVNPLLTQTPGYGKK
# Legend:
# Test in all cases: glycan array binding signal (z-score within array); higher = stronger binding
# Conditions in all cases: glycan notation: IUPAC condensed, linker removed
# [1] = biological target: Fuc(a1-2)Gal(b1-3)GlcNAc
# How it was run: (§1)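 The binding signal is a Z-score computed within each array. Data were drawn from 3228 arrays in the Consortium for Functional Glycomics database, restricted to those with a known protein sequence. Scores were averaged over arrays of the same protein sequence at different concentrations or buffers, and over linkers, and negative values can be taken as non-binding.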
# [2] = biological target: Fuc(a1-2)Gal(b1-4)GlcNAc(b1-2)Man(a1-3)[Fuc(a1-2)Gal(b1-4)GlcNAc(b1-2)Man(a1-6)]Man(b1-4)GlcNAc(b1-4)[Fuc(a1-6)]GlcNAc
# How it was run: as §1
# [3] = biological target: Fuc(a1-2)Gal(b1-4)GlcNAc(b1-3)Gal(b1-4)GlcNAc(b1-2)Man(a1-3)[Fuc(a1-2)Gal(b1-4)GlcNAc(b1-3)Gal(b1-4)GlcNAc(b1-2)Man(a1-6)]Man(b1-4)GlcNAc(b1-4)GlcNAc
# How it was run: as §1
# [4] = biological target: Fuc(a1-2)Gal(b1-4)GlcNAc(b1-3)[Fuc(a1-3)[Gal(b1-4)]GlcNAc(b1-6)]Gal(b1-4)Glc
# How it was run: as §1
# [5] = biological target: Fuc(a1-2)Gal3S(b1-4)GlcNAc
# How it was run: as §1
# [6] = biological target: Fuc(a1-2)[Gal(a1-3)]Gal(b1-3)GalNAc(b1-3)Gal(a1-4)Gal(b1-4)Glc
# How it was run: as §1
# [7] = biological target: Fuc(a1-2)[Gal(a1-3)]Gal(b1-4)GlcNAc(b1-2)Man(a1-3)[Fuc(a1-2)[Gal(a1-3)]Gal(b1-4)GlcNAc(b1-2)Man(a1-6)]Man(b1-4)GlcNAc(b1-4)GlcNAc
# How it was run: as §1
# [8] = biological target: Fuc(a1-2)[Gal(a1-3)]Gal(b1-4)GlcNAc(b1-3)GalNAc
# How it was run: as §1
# [9] = biological target: Fuc(a1-2)[Gal(a1-3)]Gal(b1-4)[Fuc(a1-3)]GlcNAc(b1-3)GalNAc
# How it was run: as §1
# [10] = biological target: Fuc(a1-2)[GalNAc(a1-3)]Gal(b1-4)GlcNAc(b1-3)[Fuc(a1-2)[GalNAc(a1-3)]Gal(b1-4)GlcNAc(b1-6)]GalNAc
# How it was run: as §1
# [11] = biological target: Fuc(a1-2)[GalNAc(a1-3)]Gal(b1-4)GlcNAc(b1-6)GalNAc
# How it was run: as §1
# [12] = biological target: Fuc(a1-2)[GalNAc(a1-4)]Gal(b1-4)GlcNAc
# How it was run: as §1
# [13] = biological target: Gal(a1-3)Gal(b1-4)GlcNAc(b1-2)Man(a1-3)[Gal(a1-3)Gal(b1-4)GlcNAc(b1-2)Man(a1-6)]Man(b1-4)GlcNAc(b1-4)GlcNAc
# How it was run: as §1
# [14] = biological target: Gal(a1-3)Gal(b1-4)[Fuc(a1-3)]GlcNAc(b1-2)Man(a1-3)[Gal(a1-3)Gal(b1-4)[Fuc(a1-3)]GlcNAc(b1-2)Man(a1-6)]Man(b1-4)GlcNAc(b1-4)GlcNAc
# How it was run: as §1
# [15] = biological target: Gal(a1-3)[Gal(a1-4)]Gal(b1-4)GlcNAc
# How it was run: as §1
# [16] = biological target: Gal(b1-3)GlcNAc
# How it was run: as §1
# [17] = biological target: Gal(b1-3)GlcNAc(b1-2)Man
# How it was run: as §1
# [18] = biological target: Gal(b1-3)GlcNAc(b1-3)Gal(b1-4)GlcNAc(b1-2)Man(a1-3)[Gal(b1-3)GlcNAc(b1-3)Gal(b1-4)GlcNAc(b1-2)Man(a1-6)]Man(b1-4)GlcNAc(b1-4)GlcNAc
# How it was run: as §1
# [19] = biological target: Gal(b1-4)GlcNAc(b1-2)[Gal(b1-4)GlcNAc(b1-6)]Man(a1-6)[Gal(b1-4)GlcNAc(b1-2)Man(a1-3)]Man(b1-4)GlcNAc(b1-4)GlcNAc
# How it was run: as §1
# [20] = biological target: Gal(b1-4)GlcNAc(b1-3)Gal(b1-4)GlcNAc(b1-3)Gal(b1-4)GlcNAc(b1-3)Gal(b1-4)GlcNAc(b1-3)Gal(b1-4)GlcNAc(b1-2)Man(a1-3)[Gal(b1-4)GlcNAc(b1-3)Gal(b1-4)GlcNAc(b1-3)Gal(b1-4)GlcNAc(b1-3)Gal(b1-4)GlcNAc(b1-3)Gal(b1-4)GlcNAc(b1-2)Man(a1-6)]Man(b1-4)GlcNAc(b1-4)GlcNAc
# How it was run: as §1
# [21] = biological target: Gal(b1-4)GlcNAc(b1-6)[Gal(b1-3)]GalNAc
# How it was run: as §1
# [22] = biological target: Gal(b1-4)GlcNAc(b1-6)[Gal(b1-4)GlcNAc(b1-3)]GalNAc
# How it was run: as §1
# [23] = biological target: Gal(b1-4)GlcNAc6P
# How it was run: as §1
# [24] = biological target: Gal3S(b1-3)GalNAc
# How it was run: as §1
# [25] = biological target: Gal3S(b1-4)[Fuc(a1-3)]GlcNAc6S
# How it was run: as §1
# [26] = biological target: Gal6S(b1-3)GlcNAc6S
# How it was run: as §1
# [27] = biological target: GalNAc(b1-4)GlcNAc
# How it was run: as §1
# [28] = biological target: GlcNAc(b1-2)Man(a1-3)[GlcNAc(b1-4)][GlcNAc(b1-2)Man(a1-6)]Man(b1-4)GlcNAc(b1-4)[Fuc(a1-6)]GlcNAc
# How it was run: as §1
# [29] = biological target: GlcNAc(b1-3)Fuc
# How it was run: as §1
# [30] = biological target: GlcNAc(b1-3)Gal(b1-4)GlcNAc(b1-2)Man(a1-3)[GlcNAc(b1-3)Gal(b1-4)GlcNAc(b1-2)Man(a1-6)]Man(b1-4)GlcNAc(b1-4)GlcNAc
# How it was run: as §1
binder,measurement,setting,value
B1,glycan array binding signal (z-score),[1],-0.251
same,glycan array binding signal (z-score),[2],0.307
same,glycan array binding signal (z-score),[3],0.158
same,glycan array binding signal (z-score),[4],-0.083
same,glycan array binding signal (z-score),[5],-0.223
same,glycan array binding signal (z-score),[6],-0.525
same,glycan array binding signal (z-score),[7],0.549
same,glycan array binding signal (z-score),[8],-0.367
same,glycan array binding signal (z-score),[9],-0.237
same,glycan array binding signal (z-score),[10],-0.334
same,glycan array binding signal (z-score),[11],0.027
same,glycan array binding signal (z-score),[12],-0.319
same,glycan array binding signal (z-score),[13],0.763
same,glycan array binding signal (z-score),[14],6.91
same,glycan array binding signal (z-score),[15],2.4
same,glycan array binding signal (z-score),[16],-0.312
same,glycan array binding signal (z-score),[17],-0.189
same,glycan array binding signal (z-score),[18],-0.279
same,glycan array binding signal (z-score),[19],4.26
same,glycan array binding signal (z-score),[20],2.53
same,glycan array binding signal (z-score),[21],6.72
same,glycan array binding signal (z-score),[22],0.459
same,glycan array binding signal (z-score),[23],0.719
same,glycan array binding signal (z-score),[24],-0.408
same,glycan array binding signal (z-score),[25],-0.018
same,glycan array binding signal (z-score),[26],-0.386
same,glycan array binding signal (z-score),[27],2.94
same,glycan array binding signal (z-score),[28],-0.211
same,glycan array binding signal (z-score),[29],2.63
same,glycan array binding signal (z-score),[30],2.54

# — the supplement of paper PMC8728848
